Laboratory results as given in ChEMBL document CHEMBL4513139, “CO-ADD screening of University of Strathclyde (UK) compounds”.
Entries with a potency or affinity are not part of this list.

Columns and labels:
Klebsiella pneumoniae = conditions: Concentration 32 ug.mL-1; ASSAY_TEST Inhibition of Bacterial Growth; detection method Absorption (OD600); MEDIA CAMHB; plate type 384well; NBS; CORNING #3640; time 18 hr
Candida albicans = conditions: 32 ug/mL
Cryptococcus neoformans = conditions: Concentration 32 ug.mL-1; ASSAY_TEST Inhibition of Fungal Growth; detection method Resazurin; Absorption (OD600-OD570); plate type 384well; NBS; CORNING #3640

Compound | Inhibition (Klebsiella pneumoniae) | Inhibition (Candida albicans) | Inhibition (Cryptococcus neoformans)
Cc1ncc(Cn2cc(CC(N)C(=O)O)nn2)c(N)n1.Cl (configuration not stated) | -13.87% | 2.15% | -37.7%
CC(C)CCn1cc(NC(=O)c2cc(NC(=O)c3cc(NC(=N)c4ccccc4)cn3C)cn2C)cc1C(=O)NCCCN(C)C.O=C(O)C(F)(F)F.O=C(O)C(F)(F)F | 2.69% | 0.79% | -53.65%
CC(C)c1sc(NC(=O)c2cc(NC(=O)c3cc(NC(=O)c4cnc(Cl)c(Cl)c4)cn3C)cn2C)nc1C(=O)NCCCN(C)C.O=C(O)C(F)(F)F | -2.83% | 7.37% | 12.34%
CC(C)CCc1sc(NC(=O)c2cc(NC(=O)c3cc(NC(=O)CCC(=O)O)cn3C)cn2C)nc1C(=O)NCCCN(C)C.O=C(O)C(F)(F)F | 2.15% | 2.8% | -103.67%
Cc1ncc(Cn2cc(CCCN)nn2)c(N)n1.Cl | -8.29% | 3.42% | -41.75%
CCOC(=O)c1cc(NC(=O)c2cc(NC(=O)c3nc(N)sc3CCC(C)C)cn2C)cn1C | 9.93% | 2.98% | -84.96%
Cn1cc(NC(=O)c2cc(NC(=O)c3sc(N)nc3C(F)(F)F)cn2C)cc1C(=O)NCCN1CCOCC1.O=C(O)C(F)(F)F | -3.11% | 1.1% | -112.77%
Cc1ncc(CNc2ccc(Cl)cc2)c(N)n1 | 5.04% | -0.54% | -54.67%
CN(C)CCCNC(=O)c1cc(NC(=O)c2cc(NC(=O)c3cc4ccccc4cn3)cn2C)cn1C.O=C(O)C(F)(F)F | 12.4% | 3.58% | -81.77%
